# Targets with a hit are over-represented here; the source holds about 7,900 in all. About 0.6% of all pairs of compound and target were hits. Unmarked numbers belong to inactive results.
# Assays:
# Assay in all cases: log2 fold change, soluble protein after heating vs DMSO (PISA); higher = thermal stabilisation; K562 cells, 10 uM, 30 min; active = over 0.2 and 3.5 SD of the protein, either way, in both replicates (recomputed)
# IRAK-1-4 Inhibitor I = compound: C1COCCN1CCN2C3=CC=CC=C3N=C2NC(=O)C4=CC(=CC=C4)[N+](=O)[O-] [IRAK-1-4 Inhibitor I]
# Outline: (§1)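 K562 cells (2×10^6 cells/mL) were treated with 10 μM compound for 30 min, and aliquots were heated for 3 min over 48°C-58°C. Pooled aliquots were extracted in PBS with 0.5% NP-40 at 4°C, and the supernatant after 21,000xg for 90 min was measured by TMTpro 16plex LC-MS/MS with channel sums equalised. Reported thermal stability, relative to control samples and from duplicates, is a log2 fold change.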
# ibrutinib = compound: C=CC(=O)N1CCC[C@@H](n2nc(-c3ccc(Oc4ccccc4)cc3)c3c(N)ncnc32)C1 [ibrutinib]
# Outline: as §1
# [1] = compound: CC(=O)c1cnc2ccc(-c3cc(Cl)c(O)c(Cl)c3)nc2c1N[C@H]1CC[C@H](CN(C)C)CC1
# Outline: as §1
# ralimetinib = compound: CC(C)(C)Cn1c(N)nc2ccc(-c3[nH]c(C(C)(C)C)nc3-c3ccc(F)cc3)nc21 [ralimetinib]
# Outline: as §1
# [2] = compound: CC(C)C1=C2N=C(C=C(N2N=C1)NCC3=CC=CC=C3)NCCCCCCN
# Outline: as §1
# [3] = compound: CC(C)C[C@@H](C=O)NC(=O)[C@H](CC(C)C)NC(=O)[C@H](CC(C)C)NC(=O)OCc1ccccc1
# Outline: as §1
# pinometostat = compound: CC(C)N(C[C@H]1O[C@@H](n2cnc3c(N)ncnc32)[C@H](O)[C@@H]1O)[C@H]1C[C@@H](CCc2nc3cc(C(C)(C)C)ccc3[nH]2)C1 [pinometostat]
# Outline: as §1
# [4] = compound: CC1=C(C(CC(=O)N1)C2=CC=C(C=C2)C(F)(F)F)C(=O)NC3=C(C=C4C(=C3)C=NN4)F
# Outline: as §1
# [5] = compound: CC1=C(C2=C(C=C1)C(=O)C3=CC=CC=C3N2CCCN)C
# Outline: as §1
# [6] = compound: CC1=C(C=C(C=C1)NC(=O)C2=CC(=CC=C2)C(C)(C)C#N)NC3=CC4=C(C=C3)N=CN(C4=O)C
# Outline: as §1
# [7] = compound: CC1=C(C=C(C=C1)NC(=O)C2=CC(=CC=C2)N(C)C)NC(=O)C3=CC=C(C=C3)O
# Outline: as §1
# [8] = compound: CC1=CC=C(C=C1)SC2=C3C=C(SC3=CN=C2)C(=O)N
# Outline: as §1
# [9] = compound: CC1=NC(=CC=C1)C2=C(N=C(N2)C(C)(C)C)C3=CC4=NC=CN=C4C=C3
# Outline: as §1
# vemurafenib = compound: CCCS(=O)(=O)Nc1ccc(F)c(C(=O)c2c[nH]c3ncc(-c4ccc(Cl)cc4)cc23)c1F [vemurafenib]
# Outline: as §1
# [10] = compound: CCCS(=O)(=O)Nc1ccc(F)c(C(=O)c2c[nH]c3ncc(Cl)cc23)c1F
# Outline: as §1
# [11] = compound: CCCc1cc(C)[nH]c(=O)c1CNC(=O)c1cc(-c2ccnc(N3CCN(C)CC3)c2)cc2c1cnn2C(C)C
# Outline: as §1
# givinostat = compound: CCN(CC)Cc1ccc2cc(COC(=O)Nc3ccc(C(=O)NO)cc3)ccc2c1 [givinostat]
# Outline: as §1
# barasertib = compound: CCN(CCCOc1ccc2c(Nc3cc(CC(=O)Nc4cccc(F)c4)[nH]n3)ncnc2c1)CCOP(=O)(O)O [barasertib]
# Outline: as §1
# [12] = compound: CC(C)(O)CC(=O)NCCn1ccc2ncnc(Nc3ccc(Oc4cccc(C(F)(F)F)c4)c(Cl)c3)c21
# Outline: as §1
# Nexturastat A = compound: CCCCN(Cc1ccc(C(=O)NO)cc1)C(=O)Nc1ccccc1 [Nexturastat A]
# Outline: as §1
# UniProt B2RBV5, sequence (B2RBV5 whole entry, looked up): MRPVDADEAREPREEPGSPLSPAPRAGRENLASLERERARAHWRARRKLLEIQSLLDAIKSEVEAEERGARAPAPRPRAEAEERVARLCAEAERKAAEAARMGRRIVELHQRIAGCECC
# UniProt Q9Y605, sequence (Q9Y605 whole entry, looked up): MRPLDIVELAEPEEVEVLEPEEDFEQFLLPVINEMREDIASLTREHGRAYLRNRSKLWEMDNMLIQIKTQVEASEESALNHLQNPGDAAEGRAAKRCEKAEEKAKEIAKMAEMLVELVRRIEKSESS
# UniProt Q5VVJ2, sequence (Q5VVJ2 whole entry, looked up): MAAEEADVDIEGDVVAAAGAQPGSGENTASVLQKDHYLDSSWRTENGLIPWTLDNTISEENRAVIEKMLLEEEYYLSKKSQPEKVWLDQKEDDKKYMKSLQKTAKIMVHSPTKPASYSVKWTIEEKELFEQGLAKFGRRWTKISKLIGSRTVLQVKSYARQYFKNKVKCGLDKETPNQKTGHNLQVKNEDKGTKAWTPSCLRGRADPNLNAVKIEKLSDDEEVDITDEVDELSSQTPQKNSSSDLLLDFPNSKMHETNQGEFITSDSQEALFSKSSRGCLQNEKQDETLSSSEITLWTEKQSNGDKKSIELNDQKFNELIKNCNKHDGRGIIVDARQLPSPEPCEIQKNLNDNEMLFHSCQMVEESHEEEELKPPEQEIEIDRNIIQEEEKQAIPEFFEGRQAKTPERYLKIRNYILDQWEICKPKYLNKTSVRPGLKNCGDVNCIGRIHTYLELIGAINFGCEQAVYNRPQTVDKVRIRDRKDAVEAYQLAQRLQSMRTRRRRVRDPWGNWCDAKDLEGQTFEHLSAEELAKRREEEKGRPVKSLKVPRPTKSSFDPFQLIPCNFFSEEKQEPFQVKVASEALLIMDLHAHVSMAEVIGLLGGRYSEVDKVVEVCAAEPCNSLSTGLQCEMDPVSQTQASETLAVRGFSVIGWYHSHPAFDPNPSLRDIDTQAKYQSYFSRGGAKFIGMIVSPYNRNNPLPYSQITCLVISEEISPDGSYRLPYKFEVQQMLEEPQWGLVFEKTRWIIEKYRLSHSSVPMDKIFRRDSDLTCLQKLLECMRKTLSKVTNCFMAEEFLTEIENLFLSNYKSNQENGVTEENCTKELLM
# UniProt Q8N573, sequence (Q8N573 whole entry, looked up): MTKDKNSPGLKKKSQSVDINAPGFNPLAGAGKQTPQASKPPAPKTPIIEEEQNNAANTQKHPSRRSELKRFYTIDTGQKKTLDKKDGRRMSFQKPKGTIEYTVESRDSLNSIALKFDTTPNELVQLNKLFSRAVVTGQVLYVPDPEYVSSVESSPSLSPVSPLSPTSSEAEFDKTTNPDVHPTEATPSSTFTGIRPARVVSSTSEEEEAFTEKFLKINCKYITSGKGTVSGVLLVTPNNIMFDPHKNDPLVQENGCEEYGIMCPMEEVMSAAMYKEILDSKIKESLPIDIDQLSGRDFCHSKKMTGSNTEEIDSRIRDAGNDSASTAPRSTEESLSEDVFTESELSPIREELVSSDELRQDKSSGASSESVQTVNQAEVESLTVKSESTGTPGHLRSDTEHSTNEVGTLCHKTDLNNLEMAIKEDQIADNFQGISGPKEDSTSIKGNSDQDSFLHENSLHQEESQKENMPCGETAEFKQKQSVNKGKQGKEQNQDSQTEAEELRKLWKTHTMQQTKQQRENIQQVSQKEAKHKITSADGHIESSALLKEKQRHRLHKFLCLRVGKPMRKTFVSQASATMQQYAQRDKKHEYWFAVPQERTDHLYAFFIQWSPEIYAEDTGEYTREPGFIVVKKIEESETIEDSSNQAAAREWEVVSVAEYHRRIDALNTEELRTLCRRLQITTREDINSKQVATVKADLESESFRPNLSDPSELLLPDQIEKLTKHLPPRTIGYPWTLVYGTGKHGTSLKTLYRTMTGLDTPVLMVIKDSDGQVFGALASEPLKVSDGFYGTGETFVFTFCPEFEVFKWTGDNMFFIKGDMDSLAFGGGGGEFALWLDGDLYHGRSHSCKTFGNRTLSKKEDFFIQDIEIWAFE
# UniProt Q9BS92, sequence (Q9BS92 whole entry, looked up): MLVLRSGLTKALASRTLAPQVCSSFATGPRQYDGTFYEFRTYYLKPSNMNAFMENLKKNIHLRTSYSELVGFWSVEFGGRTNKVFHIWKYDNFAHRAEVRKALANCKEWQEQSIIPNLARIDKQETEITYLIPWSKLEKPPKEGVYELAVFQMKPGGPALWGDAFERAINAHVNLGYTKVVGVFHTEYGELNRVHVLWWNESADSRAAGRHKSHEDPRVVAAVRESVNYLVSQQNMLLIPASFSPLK
# UniProt Q86VX9, sequence (Q86VX9 whole entry, looked up): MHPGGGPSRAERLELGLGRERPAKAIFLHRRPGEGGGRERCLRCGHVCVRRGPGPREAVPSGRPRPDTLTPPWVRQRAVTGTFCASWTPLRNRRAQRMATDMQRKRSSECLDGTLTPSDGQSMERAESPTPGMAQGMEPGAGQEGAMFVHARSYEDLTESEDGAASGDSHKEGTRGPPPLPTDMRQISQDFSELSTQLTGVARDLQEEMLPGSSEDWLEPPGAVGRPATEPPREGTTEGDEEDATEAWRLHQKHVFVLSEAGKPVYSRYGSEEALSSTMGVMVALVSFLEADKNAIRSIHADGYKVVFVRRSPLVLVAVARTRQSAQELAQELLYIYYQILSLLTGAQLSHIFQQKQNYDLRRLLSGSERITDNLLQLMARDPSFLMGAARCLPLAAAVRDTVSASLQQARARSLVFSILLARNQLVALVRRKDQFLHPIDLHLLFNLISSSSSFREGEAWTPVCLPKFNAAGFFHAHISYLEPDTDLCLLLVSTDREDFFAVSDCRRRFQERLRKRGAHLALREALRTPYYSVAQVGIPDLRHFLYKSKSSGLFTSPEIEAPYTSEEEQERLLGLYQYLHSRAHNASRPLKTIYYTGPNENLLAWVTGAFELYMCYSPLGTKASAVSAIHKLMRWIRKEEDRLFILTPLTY
# UniProt Q9Y6X9, sequence (Q9Y6X9 whole entry, looked up): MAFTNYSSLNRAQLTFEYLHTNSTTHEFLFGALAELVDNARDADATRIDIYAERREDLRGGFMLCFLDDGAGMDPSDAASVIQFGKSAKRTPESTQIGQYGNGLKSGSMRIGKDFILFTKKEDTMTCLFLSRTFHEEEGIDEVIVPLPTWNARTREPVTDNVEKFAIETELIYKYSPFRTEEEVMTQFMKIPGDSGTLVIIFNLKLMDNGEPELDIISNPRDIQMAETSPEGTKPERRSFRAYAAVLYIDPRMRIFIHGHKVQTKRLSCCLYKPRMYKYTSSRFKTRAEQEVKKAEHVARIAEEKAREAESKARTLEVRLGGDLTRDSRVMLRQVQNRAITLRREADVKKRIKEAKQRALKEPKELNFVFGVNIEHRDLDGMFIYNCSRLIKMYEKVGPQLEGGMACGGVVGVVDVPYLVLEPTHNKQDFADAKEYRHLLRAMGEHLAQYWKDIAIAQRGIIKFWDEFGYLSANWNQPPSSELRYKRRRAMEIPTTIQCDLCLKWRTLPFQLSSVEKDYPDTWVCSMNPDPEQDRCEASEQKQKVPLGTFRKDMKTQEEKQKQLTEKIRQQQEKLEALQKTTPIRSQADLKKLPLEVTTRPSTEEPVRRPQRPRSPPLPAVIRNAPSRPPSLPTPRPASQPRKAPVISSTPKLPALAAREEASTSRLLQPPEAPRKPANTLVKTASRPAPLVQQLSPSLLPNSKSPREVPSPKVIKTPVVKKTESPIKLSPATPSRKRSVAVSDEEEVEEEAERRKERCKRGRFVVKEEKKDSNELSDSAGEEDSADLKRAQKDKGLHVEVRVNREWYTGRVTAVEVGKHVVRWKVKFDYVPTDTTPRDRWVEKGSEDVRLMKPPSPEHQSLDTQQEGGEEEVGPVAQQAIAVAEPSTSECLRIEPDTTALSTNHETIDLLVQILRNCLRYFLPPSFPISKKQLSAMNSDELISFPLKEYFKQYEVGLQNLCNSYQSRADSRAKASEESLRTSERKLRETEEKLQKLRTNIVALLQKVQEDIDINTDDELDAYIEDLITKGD
# UniProt Q9H1P3, sequence (Q9H1P3 whole entry, looked up): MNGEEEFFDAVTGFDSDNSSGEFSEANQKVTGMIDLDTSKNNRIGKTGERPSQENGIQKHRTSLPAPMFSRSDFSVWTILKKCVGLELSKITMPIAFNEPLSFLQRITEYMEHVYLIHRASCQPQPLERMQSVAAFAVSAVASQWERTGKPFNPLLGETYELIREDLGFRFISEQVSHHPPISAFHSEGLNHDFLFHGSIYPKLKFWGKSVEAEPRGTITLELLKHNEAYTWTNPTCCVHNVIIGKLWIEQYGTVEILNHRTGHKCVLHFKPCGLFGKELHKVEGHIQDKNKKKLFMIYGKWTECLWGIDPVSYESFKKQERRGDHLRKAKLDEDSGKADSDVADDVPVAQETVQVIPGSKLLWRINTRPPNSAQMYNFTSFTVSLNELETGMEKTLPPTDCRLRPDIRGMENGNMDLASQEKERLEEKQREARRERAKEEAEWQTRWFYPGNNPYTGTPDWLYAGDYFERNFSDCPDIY
# UniProt P0C024, sequence (P0C024 whole entry, looked up): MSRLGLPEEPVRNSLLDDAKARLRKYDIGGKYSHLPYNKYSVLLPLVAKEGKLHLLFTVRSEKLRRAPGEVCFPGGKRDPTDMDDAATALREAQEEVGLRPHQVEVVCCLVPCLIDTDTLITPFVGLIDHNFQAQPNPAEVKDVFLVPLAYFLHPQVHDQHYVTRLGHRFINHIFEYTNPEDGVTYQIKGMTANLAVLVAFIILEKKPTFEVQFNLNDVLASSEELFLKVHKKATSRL
# UniProt Q86UD1, sequence (Q86UD1 whole entry, looked up): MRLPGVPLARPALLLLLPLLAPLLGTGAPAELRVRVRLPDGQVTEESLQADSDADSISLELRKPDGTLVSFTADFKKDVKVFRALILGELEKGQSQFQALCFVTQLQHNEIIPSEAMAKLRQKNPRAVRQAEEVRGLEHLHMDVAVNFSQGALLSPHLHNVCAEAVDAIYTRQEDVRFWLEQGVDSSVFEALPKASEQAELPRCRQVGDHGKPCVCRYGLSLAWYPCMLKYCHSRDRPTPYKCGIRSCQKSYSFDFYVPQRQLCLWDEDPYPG
Target,log2 fold change (IRAK-1-4 Inhibitor I),log2 fold change (ibrutinib),log2 fold change [1],log2 fold change (ralimetinib),log2 fold change [2],log2 fold change [3],log2 fold change (pinometostat),log2 fold change [4],log2 fold change [5],log2 fold change [6],log2 fold change [7],log2 fold change [8],log2 fold change [9],log2 fold change (vemurafenib),log2 fold change [10],log2 fold change [11],log2 fold change (givinostat),log2 fold change (barasertib),log2 fold change [12],log2 fold change (Nexturastat A)
MRFAP1 (UniProt Q9Y605),0.218,-0.017,0.206,-0.022,-0.056,0.437,-0.016,0.28,-0.339,-0.073,-0.011,0.101,-0.045,-0.148,0.046,0.009,0.017,0.036,,
OXR1 isoform 2 (UniProt Q8N573),-0.044,,-0.123,-0.088,,0.119,0.066,-0.028,0.031,,-0.007,0.008,-0.071,0.126,0.027,,,,-0.118,0
MYSM1 (UniProt Q5VVJ2),-0.264,0.291,,-0.022,,-0.061,0.153,,,0.067,-0.298,,0.006,,,,,-0.114,,
NA (UniProt B2RBV5),,0.069,,,,,,-0.314,,-0.022,,-0.245,,,0.005,0.021,,0.002,-0.037,0.292
NA (UniProt J3KR12),-0.191,-0.159,,0.011,,0.017,0.053,0.046,,,0.018,,0.073,,,-0.046,,0,-0.1,-0.283
MORC2 (UniProt Q9Y6X9),-0.292,0.042,-0.201,,-0.084,,0.038,,,,,-0.059,0.047,,0.208,0.231,0.026,-0.002,-0.074,-0.046
NIPSNAP3B (UniProt Q9BS92),0.048,0.082,0.026,,0.045,,0.056,0.07,0.049,-0.133,,0.049,0.023,0.065,0.016,-0.001,-0.088,0.016,,
MLH1 (UniProt P40692),,-0.018,-0.112,,,,,,0.008,,,0.023,,,0.276,0.584 (active),,0.11,-0.347,-0.014
OAF (UniProt Q86UD1),,,,-0.041,0.009,-0.013,,,,-0.005,-0.119,,,,,-0.346,-0.071,,,
NASP isoform 2 (UniProt P49321),,,,,,,,,,,,,,,,1.06,,,,
NOS1AP (UniProt O75052),,-0.061,,0.07,-0.026,1.38 (active),,,0.154,,-0.016,0.08,,-0.335,-0.161,0.101,-0.117,0.046,-0.073,-0.058
NPC1L1 (UniProt Q9UHC9),0.014,0.047,-0.008,,,,-0.136,-0.614,0.085,-0.014,,0.152,0.02,-0.213,-0.109,0.012,,-0.037,,
OSBPL2 (UniProt Q9H1P3),,,,,,,,,,,,-0.203,,,0,-0.264,,,,
NEK3 (UniProt P51956),0.104,,-0.184,-0.168,0.127,0.098,-0.015,-0.028,0.018,0.058,-0.055,0.052,-0.108,0.089,-0.123,-0.063,-0.013,,-0.015,-0.033
NUDT7 (UniProt P0C024),-0.02,0.205,,-0.52,0,0.207,-0.231,0.129,0.039,0.016,-0.021,,0.197,,,,0.017,0.666 (active),-0.467,0.014
NOLC1 isoform 3 (UniProt Q14978),,,,,0.151,,,,,,,,,,,,-0.02,,,
MON1A (UniProt Q86VX9),-0.005,0.231,,-0.213,-0.151,0.032,0.002,0.049,0.129,0.055,0.004,-0.061,0.061,,-0.011,0.009,0.008,0.065,-0.012,0.015
ORC3 (UniProt Q9UBD5),,,-0.031,,,,,,,,,,,,,,,,,
MYH16 (UniProt Q9H6N6),-0.177,-0.02,0.045,,0.026,,-0.019,-0.024,0.805 (active),0.484,,0.143,0.724 (active),0.155,0.216,0.12,-0.072,-0.069,,
MYLK (UniProt Q15746),-0.051,-0.101,,0.524,-0.207,-0.181,-0.051,-0.269,-0.136,0.832 (active),0.108,-0.013,0.202,0.081,-0.01,-0.154,-0.132,0.032,,

# Source: the supplement of paper PMC10849652
